Data published in publication PMC8384837, “Expanding the binding specificity for RNA recognition by a PUF domain”.
Where a chain is given by its changes, count along the chain named.

Tests used:
Assay in all cases: yeast three-hybrid, YBZ-1, SC-Leu-His + 0.5 mM 3-AT, 4 days
Settings in all cases: tags: N-Gal4 AD-HA kept; label: inside an RPR1-promoter hybrid RNA with tandem MS2 sites; ssRNA
PUM1 PUF domain R6-QWS = biological target: T1, PUM1 PUF domain R6-QWS (Homo sapiens, UniProt Q14671 828-1176, N1043Q;Y1044W;Q1047S)
T1 sequence: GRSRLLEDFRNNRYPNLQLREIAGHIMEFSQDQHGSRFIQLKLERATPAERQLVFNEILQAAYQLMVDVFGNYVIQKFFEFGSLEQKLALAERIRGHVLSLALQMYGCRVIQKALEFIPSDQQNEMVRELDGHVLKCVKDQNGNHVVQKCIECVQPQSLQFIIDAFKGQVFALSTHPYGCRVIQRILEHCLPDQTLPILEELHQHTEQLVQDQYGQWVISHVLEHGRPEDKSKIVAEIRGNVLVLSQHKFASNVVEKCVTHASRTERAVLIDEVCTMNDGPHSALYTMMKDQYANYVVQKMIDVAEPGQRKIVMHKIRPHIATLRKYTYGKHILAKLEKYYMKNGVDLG
Outline: (§1)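 Repeat regions from input (SC-Leu) and selection (SC-Leu-His + 0.5 mM 3-AT) plates were PCR-amplified and Illumina-sequenced after four days of growth. The cells were strain YBZ-1 with a LexA–MS2 coat fusion and a HIS3 reporter, co-expressing Pumilio-1 PUF domain libraries and matching RNA elements from a centromeric plasmid. The interaction score is the log change in variant frequency from input to selection, taken in log2 with a pseudocount of 1 for absent variants.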

PUM1 PUF domain R3-HRR = PUM1 PUF domain R3-HRR (Homo sapiens, UniProt Q14671 828-1176, C935H;Q939R)
Outline: as §1

PUM1 PUF domain R2-DWL = PUM1 PUF domain R2-DWL (Homo sapiens, UniProt Q14671 828-1176, N899D;Y900W;Q903L)
Outline: as §1

PUM1 PUF domain R3-VRL = PUM1 PUF domain R3-VRL (Homo sapiens, UniProt Q14671 828-1176, C935V;Q939L)
Outline: as §1

PUM1 PUF domain R5-MYG = PUM1 PUF domain R5-MYG (Homo sapiens, UniProt Q14671 828-1176, C1007M;R1008Y;Q1011G)
Outline: as §1

PUM1 PUF domain R4-YRC = PUM1 PUF domain R4-YRC (Homo sapiens, UniProt Q14671 828-1176, N971Y;H972R;Q975C)
Outline: as §1

PUM1 PUF domain R4-SIG = PUM1 PUF domain R4-SIG (Homo sapiens, UniProt Q14671 828-1176, N971S;H972I;Q975G)
Outline: as §1

PUM1 PUF domain R6-TFQ = biological target: T2, PUM1 PUF domain R6-TFQ (Homo sapiens, UniProt Q14671 828-1176, N1043T;Y1044F)
T2 sequence: T1 sequence with Q216T, W217F, S220Q
Outline: as §1

PUM1 PUF domain R7-CHP = PUM1 PUF domain R7-CHP (Homo sapiens, UniProt Q14671 828-1176, S1079C;N1080H;E1083P)
Outline: as §1

PUM1 PUF domain R3-RDK = PUM1 PUF domain R3-RDK (Homo sapiens, UniProt Q14671 828-1176, C935R;R936D;Q939K)
Outline: as §1

**Q.** For “GGCUAGAACUAGUGGAUCCCCCGGCGCCCGGCGGCUCGAGCCCGGGUAAGUGGAAAUAGUCUGCAUGCCGCCGGGCGCCAUGCCUGCAGGUCGACUCUAGAAAACAUG”, which binding signal (PUM1 PUF domain R6-QWS) is on record?
**A.** 3.82 log2 enrichment (interaction score)

**Q.** How did the binding signal (PUM1 PUF domain R3-HRR) turn out when “GGCUAGAACUAGUGGAUCCCCCGGCGCCCGGCGGCUCGAGCCCGGGUAAGUGUAAGUAGUCUGCAUGCCGCCGGGCGCCAUGCCUGCAGGUCGACUCUAGAAAACAUG” was run?
**A.** 2.66 log2 enrichment (interaction score)

**Q.** With “GGCUAGAACUAGUGGAUCCCCCGGCGCCCGGCGGCUCGAGCCCGGGUAAGUGUAAAAAGUCUGCAUGCCGCCGGGCGCCAUGCCUGCAGGUCGACUCUAGAAAACAUG” as the sequence, how does the binding signal (PUM1 PUF domain R2-DWL) read?
**A.** 6.44 log2 enrichment (interaction score)

**Q.** “GGCUAGAACUAGUGGAUCCCCCGGCGCCCGGCGGCUCGAGCCCGGGUAAGUGUAAAUAGUCUGCAUGCCGCCGGGCGCCAUGCCUGCAGGUCGACUCUAGAAAACAUG” was tested. Which binding signal (PUM1 PUF domain R3-VRL) did it give?
**A.** 3.56 log2 enrichment (interaction score)

**Q.** And the binding signal (PUM1 PUF domain R6-QWS)?
**A.** 3.91 log2 enrichment (interaction score)

**Q.** What about the binding signal (PUM1 PUF domain R5-MYG) of the same sequence?
**A.** 1.26 log2 enrichment (interaction score)

**Q.** And the binding signal (PUM1 PUF domain R4-YRC)?
**A.** 4.13 log2 enrichment (interaction score)

**Q.** And the binding signal (PUM1 PUF domain R4-SIG)?
**A.** 3.64 log2 enrichment (interaction score)

**Q.** Which binding signal (PUM1 PUF domain R5-MYG) does the source give for “GGCUAGAACUAGUGGAUCCCCCGGCGCCCGGCGGCUCGAGCCCGGGUAAGUGUUAAUAGUCUGCAUGCCGCCGGGCGCCAUGCCUGCAGGUCGACUCUAGAAAACAUG” here?
**A.** 3.99 log2 enrichment (interaction score)

**Q.** How did the binding signal (PUM1 PUF domain R6-TFQ) turn out when “GGCUAGAACUAGUGGAUCCCCCGGCGCCCGGCGGCUCGAGCCCGGGUAAGUGAAAAUAGUCUGCAUGCCGCCGGGCGCCAUGCCUGCAGGUCGACUCUAGAAAACAUG” was run?
**A.** 6.64 log2 enrichment (interaction score)

**Q.** How did the binding signal (PUM1 PUF domain R7-CHP) turn out when “GGCUAGAACUAGUGGAUCCCCCGGCGCCCGGCGGCUCGAGCCCGGGUAAGUCUAAAUAGUCUGCAUGCCGCCGGGCGCCAUGCCUGCAGGUCGACUCUAGAAAACAUG” was run?
**A.** 2.32 log2 enrichment (interaction score)

**Q.** How did the binding signal (PUM1 PUF domain R3-RDK) turn out when “GGCUAGAACUAGUGGAUCCCCCGGCGCCCGGCGGCUCGAGCCCGGGUAAGUGUAAUUAGUCUGCAUGCCGCCGGGCGCCAUGCCUGCAGGUCGACUCUAGAAAACAUG” was run?
**A.** 2.64 log2 enrichment (interaction score)

**Q.** And the binding signal (PUM1 PUF domain R3-HRR)?
**A.** 0.15 log2 enrichment (interaction score)
